Screens from PubChem BioAssay.
TGFb SMAD3 inh: qHTS for Inhibitors of TGF-b; HepG2 CAGA-GFP TGF-b/SMAD3 reporter, GFP fluorescence, 18 h; TGF-beta stimulated, 500 pg/mL final; Potency, µM (titrated, usually from 46.1 µM), for inactives: at the top dose activity, negative = inhibition, most hits filed as inhibitors; actives 1.2% (n = 410,000); further: on the % scale 0 is the no-effect control and ±100 the full control effect; nearly all actives have a fitted effect of over 65% in size
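First, reporter cells (HEPG2 CAGA-GFP) rested 2 h at 37 degrees C. Next, compounds were pinned in and TGF-beta added to 500 pg/mL final. After 18 h, GFP was imaged per cell and summed per well.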
RORgamma inh: qHTS for inhibitors of ROR gamma transcriptional activity; Nuclear receptor ROR-gamma (Mus musculus), P51450; Drosophila S2 Gal4-RORgamma UAS-luciferase reporter, 20 h; Potency, µM (titrated, usually from 53.6 µM), for the others: top-dose activity change, negative = inhibition, most hits filed as inhibitors; actives 5.4% (n = 310,000); AID 2551, 2010; further: on the % scale 0 is the no-effect control and ±100 the full control effect; nearly all actives have a fitted effect of over 60% in size
Target sequence (P51450 whole entry, looked up, the tested form may be a part): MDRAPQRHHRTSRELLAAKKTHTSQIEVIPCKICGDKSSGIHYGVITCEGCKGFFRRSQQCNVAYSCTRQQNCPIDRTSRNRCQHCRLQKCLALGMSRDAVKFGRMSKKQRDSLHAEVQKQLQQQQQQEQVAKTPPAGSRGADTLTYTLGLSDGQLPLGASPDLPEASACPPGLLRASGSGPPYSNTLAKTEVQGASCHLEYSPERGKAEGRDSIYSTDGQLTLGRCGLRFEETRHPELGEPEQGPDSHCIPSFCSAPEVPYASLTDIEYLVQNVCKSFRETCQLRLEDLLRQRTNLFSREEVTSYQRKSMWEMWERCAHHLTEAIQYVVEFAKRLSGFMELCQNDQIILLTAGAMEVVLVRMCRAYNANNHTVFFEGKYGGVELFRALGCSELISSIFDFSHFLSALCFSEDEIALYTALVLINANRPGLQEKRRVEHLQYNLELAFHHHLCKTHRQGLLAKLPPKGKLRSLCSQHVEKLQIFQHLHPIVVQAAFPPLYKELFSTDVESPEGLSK
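ROR gamma transcriptional activity was tracked as Gal4-UAS luciferase output in stably transfected Drosophila Schneider cells, with compound added 1 hr before 700 uM copper sulfate induction and a 20 hr ambient-temperature incubation.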
Gal4-VP16 FLuc: VP16 counterscreen qHTS for inhibitors of ROR gamma transcriptional activity; Drosophila S2 Gal4-VP16 UAS-luciferase, luminescence, 20 h; Potency, µM (doses to about 53.6 µM), for the others: top-dose activity, negative = inhibition, usual class: inhibitors; actives 3.5% (n = 310,000); AID 2546, 2010;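 further: Gal4-VP16 expression switched on by copper sulfate through the metallothionein promoter; on the % scale 0 is the no-effect control and ±100 the full control effect; nearly all actives have a fitted effect of over 50% in size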
HepG2 viability: qHTS for Inhibitors of TGF-b: Cytotox Counterscreen | HepG2 CAGA-GFP viability, ATP luminescence, 18 h | Potency, µM (highest dose often 46.1 µM), inactives show top-dose activity change, negative = cytotoxicity, actives largely listed as cytotoxic | actives 0.76% (n = 410,000)
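CellTiter-Glo luminescence gave cytotoxicity after 18 hours at 37 degrees C. The cells were HepG2 CAGA-GFP in 1% FBS DMEM, stimulated with 500 pg/mL TGF-beta after compound addition. %Activity was normalised to no-cell wells (complete cell-killing) and DMSO (no toxicity), and curves were fitted and classified.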
ATXN2 expr inh: Primary qHTS for Inhibitors of ATXN expression | HEK-293 ATXN2-luciferase reporter, luminescence, 24 h | Potency, µM (doses to about 57 µM), for inactives: at the top dose activity change, negative = inhibition, hits mostly inhibitors | actives 0.72% (n = 360,000) | AID 1745845, 2022; further: on the % scale 0 is the no-effect control and ±100 the full control effect; nearly all actives have a fitted effect of over 55% in size
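qHTS (up to 57 uM final) was run with 24 h compound exposure of reporter cells at 37 °C. Each well was multiplexed: SteadyGlo luminescence measured ATXN2-luciferase expression after a fluorogenic Gly-Phe-AFC viability readout (25 uM final).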
ATXN viability: Viability Counterscreen for Primary qHTS for Inhibitors of ATXN expression. S2 cells (HEK-293 line with an ATXN2-luciferase reporter) viability, CellTiter-Fluor protease fluorescence, 24 h. Potency, µM (titrated, usually from 56.7 µM), most hits filed as cytotoxic. actives 0.49% (n = 400,000). AID 651635, 2014; further: nearly all actives have a fitted effect of over 40% in size
The depositor's hits bear a star; i = inactive; ? = inconclusive; nt = not tested or not shown; ! = a repeat was not active; [ ] = another dose, or the depositor's remark. Compounds with a hit are over-represented: about 6.1% of the library has one in this group of screens. The call rests on the fitted dose curve; in most records, active means well fitted curve in the direction sought with a large enough effect; inconclusive means small, poorly fitted or top-dose-only effect, or another doubt; inactive means no such curve, though single readings can be large; an effect the other way counts as inactive or inconclusive. Potency means the concentration at half of the fitted maximal effect.

SMILES	TGFb SMAD3 inh	RORgamma inh	Gal4-VP16 FLuc	HepG2 viability	ATXN2 expr inh	ATXN viability
Cc1sc2ncnc(SCC(=O)NC(=O)c3cccn3C)c2c1C	-3%	4.5µM*	-7%	1%	-21%	i
Clc1cccc(-n2ncc3c(NCCCn4ccnc4)ncnc32)c1	10%	nt	nt	-46%	12%	i
CCSc1oc(-c2cccs2)nc1S(=O)(=O)c1ccc(Br)cc1	-1%	nt	nt	-5%	4%	i
CCOc1cc(C(=O)Nc2cc(C)on2)cc(OCC)c1OCC	-7%	2.2µM*	1%	-2%	-5%	i
CCOC(=O)C1=C(CN2CCN(c3ccc(Cl)cc3)CC2)NC(=O)NC1c1ccc(F)cc1 (stereo not given)	16µM*	nt	nt	-39%	6%	i
CCOc1ccc(S(=O)(=O)N(CC(=O)NCCSCc2ccccc2)c2ccccc2)cc1	-17%	nt	nt	0%	-1%	i
C/C(=C\C(=O)c1ccccc1)NNC(=O)c1ccc(Cl)cc1	?	7.1µM*	4.5µM*	-53%	-13%	i
CN(c1ccccc1)S(=O)(=O)c1ccc(C(=O)Nc2nccs2)cc1	-27%	-4%	?	0%	6%	i
COc1ccc(/C=C\c2onc(C)c2S(=O)(=O)N2CCC(C(=O)Nc3ccc(Cl)cc3)CC2)cc1	-17%	nt	nt	-22%	nt	nt
COc1cccc(Cn2nnc(C(=O)NCCc3ccc(Cl)cc3)c2N)c1	?	-29%	-6%	18µM*	-11%	i
Cc1ccc(CSc2nnc(-c3ccc(NC(=O)CCc4ccccc4)cc3)n2C)cc1	3%	nt	nt	3%	nt	nt
Cc1ccnc(NC(=S)NC(=O)/C=C/c2ccccc2)c1	21%	2.8µM*	?	0%	44%	i
FC(F)(F)c1nc(N2CCCC2)ncc1-c1nnnn1-c1ccc(Cl)cc1	?	-40%	16µM*	-29%	-26%	i
CC(C)Cc1nc2ccccc2n1CCc1ccccc1	-5%	8.9µM*	?	-26%	0%	i
Cc1ccc(C)c(NC(=S)c2ccccn2)c1	-6%	0.32µM*	1.3µM*	-38%	26%	i
C=CCc1ccc(OCCOc2ccc(/C=N/n3cnnc3)cc2OCC)c(OC)c1	?	16µM*	?	-13%	0%	i
COc1ccc2cc(/C(C)=N/NC(=S)Nc3cc(S(=O)(=O)N4CCOCC4)ccc3N3CCOCC3)ccc2c1	nt	6.3µM*	8%[10 µM]	nt	nt	nt
O=C(Nc1ncnc2c1ncn2[C@@H]1O[C@@H]2COP(=O)(O)O[C@H]2[C@H]1O)c1ccccc1	nt	-10%	-4%	nt	nt	nt
Cc1cnc(C)c(-c2ccc(F)c3c2OC(CNC(=O)Cc2c(F)cccc2F)C3)n1 (stereo not given)	nt	nt	nt	nt	nt	i
Nc1nonc1-n1nnc(C(=O)N/N=C/c2ccc(OCc3ccccc3)cc2)c1COc1ccc(F)cc1	7%	-7%	1%	7%	2%	i
COc1ccc(NC(=O)CCCS(=O)(=O)c2nc(-c3ccccc3OC)cc(C(F)(F)F)n2)c(OC)c1	-11%	nt	nt	-5%	6%	i
Cc1nn(CC(=O)NCCc2ccc(Cl)cc2)c(=O)c2cc3cc(F)ccc3n12	22%	nt	nt	0%	6%	i
Cc1ccc(-c2cc(C(=O)N/N=C/c3c(C)nn(-c4ccccc4)c3C)n[nH]2)s1	13µM*	-5%	?	-31%	nt	?
COc1ccc(Cn2ccnc2SCC(=O)Nc2ccc3c(c2)OCCO3)cc1	-3%	nt	nt	-3%	nt	nt
O=S(=O)(c1ccc(Cl)cc1)N1CCC(c2ccncc2)CC1	6%	nt	nt	-15%	nt	nt
SMILES	TGFb SMAD3 inh	RORgamma inh	Gal4-VP16 FLuc	HepG2 viability	ATXN2 expr inh	ATXN viability
CC1(C)CC(=O)C(N=Nc2cccc([N+](=O)[O-])c2)=C(O)C1	3%	-37%	-18%	-8%	1%	i
FC(F)(F)c1cccc(-c2ccc(/C=N/Nc3nncc(-c4ccccc4)n3)o2)c1	-4%	-5%	-1%	-6%	nt	i
CCCCN(CCCC)c1ccc(/C=C/c2ccnc3ccccc23)cc1	42%	nt	nt	-40%	nt	nt
COc1ccc(-c2[nH]c(-c3ccc(OC)c(OC)c3)nc2SCC(=O)Nc2ccccc2)cc1	?	nt	nt	-18%	-25%	?
CCNC(=S)N(Cc1ccccc1)Cc1nc2ccccc2c(=O)[nH]1	?	6.3µM*	7.1µM*	21%	-5%	?
Cc1cccc(N2CCN(C(=O)C3CCN(Cc4nc(-c5ccc(Cl)cc5)oc4C)CC3)CC2)c1C	-1%	nt	nt	6%	nt	nt
COc1ccc(/C=N/Nc2ccc(C(=O)O)cc2)cc1OC	9%	1.6µM*	0.45µM*	1%	nt	i
COc1ccccc1-c1nnc(NC(=O)C2=COCCO2)o1	2%	2.2µM*	2.8µM*	6%	8%	i
CCOc1ccc2nc(NC(=O)c3ccccn3)sc2c1	-9%	0.71µM*	2.8µM*	-32%	25µM*	?
CCOc1ccc(-n2ccnc2SCC(=O)Nc2ccc(OC)cc2OC)cc1	-9%	nt	nt	-10%	nt	nt
COc1ccc(-c2cc(C(F)(F)F)n3nc(-c4ccc(Cl)cc4)cc3n2)cc1OC	0%	nt	nt	10%	13%	i
CCN(CC)C(=O)COc1c(-c2ccco2)oc2ccccc2c1=O	-1%	5%	-10%	7%	4%	i
C#CCCCCCCCCCCCc1ccco1	nt	-3%	-3%	nt	nt	nt
CCN(CC)C(=O)CC(c1ccc(OC)cc1)c1c(OC)cc(OC)c2c(-c3ccccc3)cc(=O)oc12 (stereo not given)	?	?	-8%	-9%	nt	nt
COc1cc2sc(-c3ccccc3OC)c(-c3ccc(OCCN4CCCCC4)cc3)c2cc1OC	?	nt	nt	16µM*	?	25µM*
CC(C)Cn1c(-c2ccc(Br)o2)n[nH]c1=S	10%	6.3µM*	?	21%	12%	i
CCCCCCOc1ccc(/C(C)=N/NC2=NCCN2)cc1	?	?	-24%	14µM*	nt	?
Cc1cc([N+](C)(C)C)cc(C)c1/C=C/c1ccnc2ccccc12	-12%	nt	nt	-15%	nt	nt
O=[N+]([O-])c1cc(Oc2cccnc2)cc([N+](=O)[O-])c1	?	-27%	?	-45%	-17%	i
CC(C)CN1CCc2nc(Nc3ccc(F)cc3F)ncc2C1	9%	nt	nt	-13%	18%	i
Cc1ccc(C)c(Nc2nn3c(=O)c4ccc(C(=O)NCc5cccs5)cc4nc3s2)c1	5µM*	nt	nt	6.3µM*	nt	nt
Cn1c(=O)c(-c2cccs2)nc2cnc(N3CCNCC3)nc21	nt	-27%	0%	nt	nt	nt
CC(C)C(=O)Nc1nnc(NC(=S)Nc2ccccc2)s1	?	0.56µM*	2.8µM*	6%	45%	i
